Results filed as inconclusive are left out. Where a call stands in place of a potency, no number is given. Active and inactive are the calls of the source. Calls follow the shape of the dose curve; as a rule, active = well fitted curve in the direction sought with a large enough effect; inconclusive = small, poorly fitted or top-dose-only effect, or effect the other way, or another doubt; inactive = no such curve, though single readings can be large or run the other way.

This test deals with Pyruvate kinase PKLR (Homo sapiens) (UniProt P30613). In words: Secondary LDH Assay for Activators of Human Reticulocyte Pyruvate Kinase: for Probe SAR. A digest of the protocol: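 Purified hPK-R (10 nM) coupled to LDH (1 uM), with 0.1 mM PEP, 4.0 mM ADP, 0.2 mM NADH in Tris-Cl pH 8.0, KCl, MgCl2. Initial rates came from kinetic NADH fluorescence over 3-6 minutes, normalized to an EC100 activator such as fructose-bis-phosphate.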
Chain of Pyruvate kinase PKLR (Homo sapiens) (P30613 whole entry, looked up): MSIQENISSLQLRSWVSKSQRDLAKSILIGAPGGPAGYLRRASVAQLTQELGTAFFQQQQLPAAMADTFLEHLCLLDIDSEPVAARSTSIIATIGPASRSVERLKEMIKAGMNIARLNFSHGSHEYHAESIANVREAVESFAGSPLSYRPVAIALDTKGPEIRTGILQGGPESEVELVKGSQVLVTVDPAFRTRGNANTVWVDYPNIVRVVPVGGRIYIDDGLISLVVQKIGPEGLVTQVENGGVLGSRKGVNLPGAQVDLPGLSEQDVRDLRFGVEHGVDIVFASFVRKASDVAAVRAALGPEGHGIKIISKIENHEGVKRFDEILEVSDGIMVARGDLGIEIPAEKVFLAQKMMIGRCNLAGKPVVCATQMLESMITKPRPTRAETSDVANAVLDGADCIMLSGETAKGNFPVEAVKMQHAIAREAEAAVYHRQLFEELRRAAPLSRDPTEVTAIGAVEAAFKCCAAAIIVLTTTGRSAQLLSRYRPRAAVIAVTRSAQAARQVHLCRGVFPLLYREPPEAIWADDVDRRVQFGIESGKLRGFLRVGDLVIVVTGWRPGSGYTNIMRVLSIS

Consider `CNc1cc2c(cc1S(=O)(=O)Nc1ccc(C)c(C)c1)CCC(=O)N2`, for which the Potency result was “inactive”.

In the case of `O=C1CCc2cc(S(=O)(=O)Nc3cccc(Cl)c3)ccc2N1`, the Potency result was “inactive”. The value for `CSc1cc2c(s1)c1cnn(Cc3cccc(O)c3)c(=O)c1n2C` was 259 nM (active); that for `Cc1ccc(NS(=O)(=O)c2ccc3c(c2)n(C)c(=O)n3C)cc1C` was “inactive”. The entry for `Cc1ccc(NS(=O)(=O)c2cc3c(cc2-c2ccsc2)NC(=O)CO3)cc1C` is “inactive”. The value for `O=C1c2ccccc2C(=O)N1c1cccc(Cl)c1` was “inactive”. As to `Cc1ccc(NS(=O)(=O)c2ccc(Cl)cc2)cc1C`, the Potency entry was “inactive”.

On to `O=C1c2ccccc2C(=O)N1c1ccc2ncccc2c1`, for which the Potency entry is “inactive”. As to `O=C1CCc2cc(S(=O)(=O)Nc3ccccc3-c3ccccc3)ccc2N1`, the Potency result is “inactive”. The value for `Cc1ccc(N[S+](=O)([O-])c2cc3c(cc2CCc2ccccc2)NC(=O)CO3)cc1C` was “inactive”; that for `Cc1cc(N2C(=O)c3ccccc3C2=O)n[nH]1` was “inactive”.

As for `Cc1ccc(NS(=O)(=O)c2ccc3c(c2)C(Cl)(Cl)C(=O)N3)cc1C`, the Potency result was “inactive”. The entry for `O=C1CCc2cc(S(=O)(=O)Nc3ccccn3)ccc2N1` is “inactive”; for `O=C1c2ccccc2C(=O)N1c1cccc2ncccc12` it is “inactive”. The entry for `COc1cccc(Cn2ncc3c4sc(S(C)=O)cc4n(C)c3c2=O)c1` (stereo not drawn) is “inactive”; for `COc1cccc(NS(=O)(=O)c2ccc3c(c2)CCC(=O)N3)c1` it is “inactive”; for `O=C1c2ccccc2C(=O)N1C1CCCCC1` it is “inactive”. With `O=S(=O)(c1ccc2c(c1)OCCO2)N1CCN(S(=O)(=O)c2c(F)cccc2F)CC1`, the Potency entry is “inactive”.
